From the supplement of paper PMC6555819

Tests used:
Assay in all cases: PBM binding z-score (relative to random genomic background probes); higher = stronger binding; sequences stand for … in GC…GCGATTGACAGCGTAGAATGAAGG
[1] = tested on: FXR:RXRa (NR concentration 270 nM, RXRa partner concentration 90 nM)
Summary of the method: (§1)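 Ligand-free nuclear receptor dimers were applied to custom Agilent 4×180K protein-binding microarrays whose double-stranded probes carried direct-repeat seeds, single-nucleotide variants, half-site ablations and random human genomic background sequences in 34-nt variable regions. Incubation lasted 1 h. Binding z-scores were computed against the random background probes from regression-normalized fluorescence.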

[2] = tested on: LXRa:RXRa (NR concentration 270 nM, RXRa partner concentration 90 nM)
Summary of the method: as §1

[3] = tested on: LXRa homodimer (NR concentration 270 nM)
Summary of the method: as §1

[4] = tested on: LXRb:RXRa (NR concentration 270 nM, RXRa partner concentration 90 nM)
Summary of the method: as §1

[5] = tested on: LXRb homodimer (NR concentration 270 nM)
Summary of the method: as §1

[6] = tested on: PPARa:RXRa (NR concentration 270 nM, RXRa partner concentration 90 nM)
Summary of the method: as §1

[7] = tested on: PPARg:RXRa (NR concentration 180 nM, RXRa partner concentration 90 nM)
Summary of the method: as §1

[8] = tested on: PPARg:RXRa 270nM:90nM, anti-RXR (NR concentration 270 nM, RXRa partner concentration 90 nM)
Summary of the method: as §1

[9] = tested on: PPARg:RXRa 30nM:10nM, anti-RXR (NR concentration 30 nM, RXRa partner concentration 10 nM)
Summary of the method: as §1

[10] = tested on: PPARg:RXRa 90nM:30nM, anti-RXR (NR concentration 90 nM, RXRa partner concentration 30 nM)
Summary of the method: as §1

[11] = tested on: PPARg:RXRa DBDmut IVT, anti-RXR (DBD mutation: RXRa K156A/R161A, NR concentration 270 nM, RXRa partner concentration 90 nM)
Summary of the method: as §1

[12] = tested on: PPARg:RXRa IVT, anti-PPARg (NR concentration 270 nM, RXRa partner concentration 90 nM)
Summary of the method: as §1

[13] = tested on: PPARg DBDmut:RXRa IVT, anti-PPARg (DBD mutation: PPARg1 K132A/R137A, NR concentration 270 nM, RXRa partner concentration 90 nM)
Summary of the method: as §1

[14] = tested on: PPARg DBDmut IVT, anti-PPARg (DBD mutation: PPARg1 K132A/R137A, NR concentration 270 nM)
Summary of the method: as §1

[15] = tested on: PPARg homodimer (NR concentration 180 nM)
Summary of the method: as §1

[16] = tested on: PXR:RXRa (NR concentration 270 nM, RXRa partner concentration 90 nM)
Summary of the method: as §1

[17] = tested on: PXR homodimer (NR concentration 270 nM)
Summary of the method: as §1

[18] = tested on: RARa:RXR (NR concentration 270 nM, RXRa partner concentration 90 nM)
Summary of the method: as §1

[19] = tested on: RARa homodimer (NR concentration 270 nM)
Summary of the method: as §1

[20] = tested on: RARb:RXRa (NR concentration 270 nM, RXRa partner concentration 90 nM)
Summary of the method: as §1

Sequence	PBM binding z-score [1]	PBM binding z-score [2]	PBM binding z-score [3]	PBM binding z-score [4]	PBM binding z-score [5]	PBM binding z-score [6]	PBM binding z-score [7]	PBM binding z-score [8]	PBM binding z-score [9]	PBM binding z-score [10]	PBM binding z-score [11]	PBM binding z-score [12]	PBM binding z-score [13]	PBM binding z-score [14]	PBM binding z-score [15]	PBM binding z-score [16]	PBM binding z-score [17]	PBM binding z-score [18]	PBM binding z-score [19]	PBM binding z-score [20]
ACTATTAGTTGACTTAGGGCAACGGATACGACGC	0.165	0.158	0.172	-0.137	0.447	-0.22	0.94	0.192	0.24	0.227	0.00929	0.309	1.35	1.09	0.328	0.113	0.452	0.313	0.0802	0.718
ATCGAAAGATCGAGGTGAGTATAGAGAAAGGGAA	0.0424	0.111	-0.321	-0.262	-0.23	0.469	0.553	0.362	0.533	0.418	-0.0862	1.27	0.466	0.643	-0.144	-0.176	-0.105	0.139	-0.0593	0.194
AATACAGGCTCACTAGGCCAGAGTAGGTACGAAT	-0.561	-0.71	-0.282	-0.839	-0.695	-0.441	0.692	0.176	0.027	-0.114	0.83	1.96	0.786	0.55	-0.108	-0.759	-0.466	-0.759	-0.709	-0.981
TCATATCGGTAAAGGTGAAAGTCGAACGATATGA	0.139	1.31	-0.173	1.35	-0.304	2.77	1.89	3.12	3.8	3.48	1.56	2.05	0.818	0.266	0.769	0.507	-0.566	1.62	0.00667	1.98
AGTCAAAGTTCACTAGGTAACATAAGATTCAGCT	4.79	5.28	3.12	3.27	1.4	4.86	7.49	6.62	3.82	5.79	2.79	5.27	1.65	1.65	3.16	4.33	3.16	2.97	2.25	4.79
AGCTCTAGGTAACAAGTTCAGTGAAAGAGAGGAC	0.5	0.614	0.194	0.684	0.134	1.53	1.33	1.92	0.448	1.34	3.82	2.13	0.734	0.272	0.839	1.63	1.98	0.544	0.529	1.64
CCTTACGGGTCACTGACAGGTTATAGGATTTGGA	4.95	4.33	0.341	3.36	-0.182	5.09	4.36	4.46	1.48	3.55	3.61	3.81	0.353	-0.0191	2.26	3.57	0.377	4.38	0.591	4.08
AGAAAGAGGTTACCAAAGATCAGGGAAACGCTTG	2.31	6.51	-0.18	3.65	0.0945	3.37	2.1	2.36	0.802	1.77	1.97	1.94	0.516	0.104	0.75	1.82	-0.238	2.63	0.245	2.62
ATCTCTAGGTAAGACTAAGTTCAGTGAAGAACGC	0.633	0.867	0.705	0.595	0.815	0.936	0.481	1.71	0.577	1.75	1.81	1.37	0.418	0.902	1.48	1.83	1.82	1.14	0.975	1.19
GCTGCTAAGTCAACTGATGGTCAGCTAAAGCTCG	-0.765	-0.562	-0.539	-0.754	-1.04	-0.555	-0.342	-0.538	-0.793	-0.507	-0.284	-0.667	-2.15	-1.17	-0.917	-0.575	-1.21	-0.177	-1.24	0.174
CCTAGGTGGTCAGGAGGTCACACACCGGATATGA	3.9	3.3	1.72	3.05	0.062	3.95	3.45	3.53	1.29	3.03	0.549	3.02	-0.0513	-0.161	3.26	4.04	1.33	4.78	1.85	3.71
ATCTCTAGGAAAAGATAGTTCAGTGAATGCAAAT	0.351	0.417	0.457	0.247	0.273	-0.0453	0.305	-0.0709	0.0801	-0.0493	-0.409	-0.0598	0.523	0.248	-0.459	0.432	0.918	-0.0188	1.07	0.49
CCTTACTGGTCAAGGTTATAGCACGGGTGGTACG	0.733	0.968	0.49	0.767	0.339	1.43	0.792	1.03	0.301	0.959	0.149	0.857	0.06	0.0641	1.25	1.12	0.519	1.01	0.942	2.02
ATACGAAGGTGATCGTGAGGTCGTTGATACTAAC	1.79	1.18	0.283	0.729	-0.403	1.47	0.5	0.532	0.382	0.531	0.525	0.827	0.418	-0.452	0.589	2.82	1.23	2	0.134	1.29
GCTCGGAGGACAAGGACAGAGCTTTGTCCGTAGA	-0.454	-0.825	-0.708	-0.936	-1.44	-0.604	-0.644	-0.934	-1.21	-1.04	-0.897	-0.505	-1.52	-0.297	-0.588	-0.527	-0.912	-0.421	-1.45	0.929
CCAAACAGGTGAAAGGTAACTCAGTCTGGTACGC	0.642	0.809	-0.217	1.09	-0.282	3.85	7.47	7.29	7.5	8.18	3.27	4.15	0.615	0.037	1.17	1.01	0.17	2.3	1.21	1.21
CGAACTAGGTCAGAACAGGACAGTGTAGGATGAT	1.59	0.807	-0.126	0.58	-0.539	3.33	5.09	4.48	1.85	3.29	7.44	7.53	3.18	2.19	1.06	0.998	0.228	0.95	0.229	3.07
ATCTCTAGGTAAGGATAGTTCAGTGAATGCAAAT	0.343	0.874	0.613	0.271	0.693	0.427	0.279	0.182	0.215	0.134	1.23	1.1	0.846	0.942	0.983	0.619	0.997	0.17	1.04	0.741
ATCTCTAGGTAAGACTCAGATCAGTGAAGAACGC	0.264	0.336	0.262	-0.0617	0.692	-0.153	0.264	0.0019	0.134	0.3	1.51	1.26	-0.0293	0.583	0.669	-0.381	0.314	-0.0698	1.46	-0.146
GATAAAGGGTCAAGGCCAGAGTACGCGTATTGAT	7.29	5.43	0.637	4.49	0.548	6.28	6.56	6.32	3.17	5.23	3.62	4.58	0.966	0.381	3.16	4.19	0.42	5.07	0.732	5.26
CCTTACGTGTCACGAGGTTATAGCACGACGAGCG	1.42	1.62	0.447	1.29	0.663	2.43	2.05	1.6	0.219	0.814	2.43	2.16	0.0495	0.563	1.81	1.5	0.447	1.97	0.817	1.78
TTACCAAGGTGAGCTGAGGTTGTTGATCCAACTC	0.871	-0.206	-0.484	-0.269	-1.04	0.271	-0.354	0.187	-0.357	-0.0442	1.22	1.51	-0.399	-0.245	-0.248	2.03	-0.915	0.168	-0.951	0.78
GCTCGTTGGTCAGTAAAAGGTCACACACCGGTCG	3.94	4.86	5.11	4.22	1.19	4.89	3.34	4.93	2.81	4.52	0.994	2.63	0.257	0.405	4.91	5.35	1.21	6.7	2.93	4.48
GATACAGGGTCAAGGCCAGAGTCCGCGTATTGAT	6.15	4.03	-0.217	3.58	0.0048	5.35	5.26	5.31	1.52	3.89	2.59	3.9	-0.201	-0.204	1.62	3.79	0.344	4.03	0.185	4.39
TCTTGTGGATCAATAGAGGTTAAGAAAGTGCGCT	0.938	3.27	0.355	1.91	0.376	1.63	-0.178	1.51	2.31	1.64	1.7	0.901	0.673	0.819	0.64	2.88	0.306	1.69	0.244	0.915
ACGTACGGGTCAACGAGGTTATAGCACGCGTATA	7	4.84	0.327	4.27	0.00154	5.95	5.01	4.94	1.55	3.46	1.33	2.92	0.48	0.418	1.72	5.2	2.83	5.19	0.777	4.28
CCTAGTAGGTCAAGGTCACACACGCTATAGGTAC	6.32	5.5	2.71	4.64	1.12	5.98	9.25	7.51	5.53	7.55	8.26	7.96	1.56	0.61	3.98	4.96	1.81	5.14	2.09	5.1
GCAATTAGTTGAAAGGGCAACCGAATGATTCTCG	0.0908	0.491	0.0352	0.496	-0.314	2.69	3.22	5.14	3.49	5.31	0.317	1.39	0.151	0.483	0.967	0.692	0.161	1.46	1.18	2.15
CGAACTAGGTCAATGACAGTGAATCTCCGCACGC	3.48	2.25	0.283	1.56	-0.147	4.35	6.92	5.8	2.99	5.2	7.95	7.88	1.44	0.0144	1.11	1.01	0.0387	1.71	0.201	3.68
